8 compounds from PubChem BioAssay (Tox21) can be followed below.

Several values for one entry are separate records, joined by “and”; a condition that tells them apart may be missing. Identical values can stand only once. Results filed as inconclusive are left out. Some structures have more than one record in an assay (separate samples or runs), and their calls can disagree. Activity calls are given as the source filed them. Unless noted, calls follow the shape of the dose curve; as a rule, active = well fitted curve in the direction sought with a large enough effect in the repeat runs; inconclusive = weak or mixed curves; inactive = no such curve, though single readings can be large; an effect the other way counts as inactive or inconclusive.

Experiment [1] can be described thus: qHTS assay to identify small molecule phospholipidosis (PLD) inducers (AID 1259344; active = well fitted curve in the direction sought with a large enough effect; an effect the other way counts as inactive or inconclusive). The method, boiled down:
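Cells (HepG2, 900 per well) attach for 4 h, receive LipidTOX Red and compound together, incubate 24 h at 37 C, are fixed 30 min with paraformaldehyde/Hoechst, then imaged at one site per well.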
For orientation: In qHTS, concentration-response curves come from the screen itself.

The nature of experiment [2]: qHTS assay to identify small molecule HDAC inhibitors (AID 1259364).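 Also: wild-type HCT-116 cells with endogenous class I/II HDAC activity; top concentration of the series differs between compounds; nearly all actives have a fitted effect of over 45% in size.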 Put shortly: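 HCT-116 wt cells, 1,500/well, overnight attach. Compounds (DMSO) 2 h, 37 °C. HDAC-Glo I/II, 30 min RT. Luminescence.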
Experiment [3] can be described thus: qHTS assay to identify small molecule HDAC inhibitors - cell viability counter screen (AID 1259365). Also: series mostly up to about 92 µM; nearly all actives have a fitted effect of over 50% in size. The method, boiled down: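 HCT-116 wild-type, overnight attachment; 2hr drug exposure, 37C; CellTiter-Glo luminescent ATP readout after 30min RT.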
The nature of experiment [4]: qHTS assay to identify small molecule antagonists of the sonic hedgehog signaling (Shh) pathway - cell viability counter screen (AID 1259367). Also: nearly all actives have a fitted effect of over 55% in size. Put shortly:
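Cytotoxicity was assessed in parallel with Shh reporter activity by measuring live-cell protease fluorescence (CellTiter-Fluor) in NIH/3T3 cells stably carrying Gli1-Luc, treated with compound under conditioned medium stimulation for 23 hr plus 1 hr reagent incubation.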

Experiment [5] in a line: qHTS assay to identify small molecule agonists of the sonic hedgehog signaling (Shh) pathway (AID 1259368; calls by dose curve;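 also: NIH/3T3-derived 3T3Gli1-Luc cells carrying a stable Gli1-driven firefly luciferase reporter; series mostly up to about 92 µM; nearly all actives have a fitted effect of over 15% in size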). Put shortly:
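Following a 24 hr incubation with DMSO-dissolved compounds at 37 C, 5% CO2, Gli1-Luc NIH/3T3-derived cells received luciferase reagent for 30 min at room temperature prior to luminescence measurement.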

Experiment [6] is described as follows: qHTS assay to identify small molecule antagonists of the sonic hedgehog signaling (Shh) pathway (AID 1259369; calls by dose curve; also: nearly all actives have a fitted effect of over 45% in size; also: potency is read from the fitted curve at half-maximal effect). The method, boiled down: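 Read-out is luminescence from a firefly luciferase gene controlled by the Gli1 response element, in 3T3Gli1-Luc cells pre-incubated 4hr then exposed to compounds and conditioned medium for 24hr.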
For experiment [7], the target named is Estrogen receptor beta (Homo sapiens) (UniProt Q92731). Nature of the experiment: qHTS assay to identify small molecule antagonists of the estrogen receptor beta (ER-beta) signaling pathway (AID 1259378; active = well fitted inhibition curve with a large enough effect in the signal ratio in the repeat runs, not every such curve was filed as active; the % refers to the signal ratio). Put shortly: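 ER-beta-UAS-bla HEK293T (GripTite) cells in 2% charcoal-stripped FBS medium were preincubated 6 hr at 37C, dosed with compound, then stimulated with 1 nM E2 (final) for 16 hr; beta-lactamase reporter read by B/G FRET fluorescence after 2 hr substrate loading.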
Estrogen receptor beta (Homo sapiens), sequence (Q92731 whole entry, looked up): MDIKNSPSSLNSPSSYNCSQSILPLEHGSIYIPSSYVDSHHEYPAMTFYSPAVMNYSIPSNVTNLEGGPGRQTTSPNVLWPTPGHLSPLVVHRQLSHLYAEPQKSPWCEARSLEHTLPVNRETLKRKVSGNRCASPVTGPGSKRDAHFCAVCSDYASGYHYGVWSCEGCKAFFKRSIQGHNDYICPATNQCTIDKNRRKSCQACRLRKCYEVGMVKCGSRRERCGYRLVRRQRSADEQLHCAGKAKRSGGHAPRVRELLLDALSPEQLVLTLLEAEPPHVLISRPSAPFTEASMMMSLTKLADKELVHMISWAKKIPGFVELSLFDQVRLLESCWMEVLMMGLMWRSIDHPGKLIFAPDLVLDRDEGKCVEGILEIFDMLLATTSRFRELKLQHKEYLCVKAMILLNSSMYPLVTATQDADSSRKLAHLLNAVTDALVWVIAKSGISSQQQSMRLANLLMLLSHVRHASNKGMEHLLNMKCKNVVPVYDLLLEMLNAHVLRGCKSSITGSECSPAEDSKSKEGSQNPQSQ

Experiment [8] can be described thus: qHTS assay to identify small molecule agonists of the androgen receptor (AR) signaling pathway in the presence of an antagonist - cell viability counter screen (AID 1259379).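 Also: MDA-kb2 human breast cancer cells carrying an MMTV luciferase reporter; series mostly up to about 92 µM; nearly all actives have a fitted effect of over 25% in size.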 The method, boiled down:
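Each compound was tested at 15 concentrations on MDA-kb2 cells in the presence of 3.0uM nilutamide. Viability was measured by CellTiter-Fluor fluorescence after a 16 hr incubation at 37C in a CO2-free atmosphere.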

Experiment [9] can be described thus: qHTS assay to identify small molecule agonists of the estrogen receptor beta (ER-beta) signaling pathway - cell viability counter screen (AID 1259380). Also: nearly all actives have a fitted effect of over 30% in size. The method, boiled down: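 Compounds dissolved in DMSO were pin-transferred onto ER-beta-UAS-bla HEK293T cells that had settled 6 hr, and exposure ran 16 hr at 37C. Following the reporter read, CellTiter-Glo luminescence after 30 min at room temperature indicated cytotoxicity.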

A short description of experiment [10]: qHTS assay to identify small molecule antagonists of the estrogen receptor beta (ER-beta) signaling pathway - cell viability counter screen (AID 1259382). Also: series mostly up to about 92 µM; nearly all actives have a fitted effect of over 55% in size. Put shortly: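 CellTiter-Glo ATP luminescence measured after the LiveBLAzer read in the same wells; ER-beta-UAS-bla HEK293T cells, 16 hr compound treatment with 1nM 17-beta-estradiol agonist at 37C, 5% CO2.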

Experiment [11] is described as follows: qHTS assay to identify small molecule agonists or antagonists of the thyroid stimulating hormone receptor (TSHR) signaling pathway - wild type cell line counter screen (AID 1259384; calls by dose curve). Put shortly:
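Wild-type HEK293 cells were plated 18 h at 37 C/5% CO2, pin-dosed with compound plus Ro20-1724 medium, held 30 min at room temperature, then given cAMP-d2 and anti-cAMP-cryptate; fluorescence was read after 1 h. Fifteen concentrations, triplicate.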

For experiment [12], the target named is Thyrotropin receptor (Homo sapiens) (UniProt P16473). As to the kind of experiment: qHTS assay to identify small molecule antagonists of the thyroid stimulating hormone receptor (TSHR) signaling pathway (AID 1259385; calls by dose curve; also: nearly all actives have a fitted effect of over 20% in size). Put shortly: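 TSHR-HEK293 cells were plated and held 18 h at 37C/5% CO2, then given compound plus Ro20-1724 and stimulated with TSH at 1.5 ng/mL final. After 30 min at room temperature, cAMP was detected with cAMP-d2/anti-cAMP-cryptate (1 h) by fluorescence.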
Thyrotropin receptor (Homo sapiens), sequence (P16473 whole entry, looked up): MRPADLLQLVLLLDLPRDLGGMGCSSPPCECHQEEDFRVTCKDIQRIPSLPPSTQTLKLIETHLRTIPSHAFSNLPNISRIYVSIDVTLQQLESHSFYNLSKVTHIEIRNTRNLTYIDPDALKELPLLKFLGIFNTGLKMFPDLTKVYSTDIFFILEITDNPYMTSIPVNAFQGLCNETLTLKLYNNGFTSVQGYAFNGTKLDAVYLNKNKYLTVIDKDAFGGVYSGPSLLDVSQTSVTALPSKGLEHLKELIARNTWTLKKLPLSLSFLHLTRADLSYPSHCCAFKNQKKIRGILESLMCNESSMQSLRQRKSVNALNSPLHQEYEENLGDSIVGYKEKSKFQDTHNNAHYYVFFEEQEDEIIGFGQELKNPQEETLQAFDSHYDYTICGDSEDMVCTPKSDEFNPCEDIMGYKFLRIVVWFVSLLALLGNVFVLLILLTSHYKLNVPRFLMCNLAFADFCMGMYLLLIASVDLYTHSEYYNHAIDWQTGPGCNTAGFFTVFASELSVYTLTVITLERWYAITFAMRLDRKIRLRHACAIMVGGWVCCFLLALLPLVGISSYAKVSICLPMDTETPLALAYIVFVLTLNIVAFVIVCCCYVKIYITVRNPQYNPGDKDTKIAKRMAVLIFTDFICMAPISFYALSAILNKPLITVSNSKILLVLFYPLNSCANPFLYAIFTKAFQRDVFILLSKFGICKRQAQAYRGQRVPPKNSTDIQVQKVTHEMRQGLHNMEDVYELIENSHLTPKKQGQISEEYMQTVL

Experiment [13] in a line: qHTS assay to identify small molecule agonists of the estrogen receptor alpha (ER-alpha) signaling pathway in the presence of an antagonist - cell viability counter screen (AID 1259386).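 Also: series mostly up to about 92 µM; cells exposed to compounds for 22 h at 37 °C before the viability read; nearly all actives have a fitted effect of over 30% in size.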 The method, boiled down: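 Using estrogen-depleted VM7Luc4E2 cells, the 15-concentration compound series was applied together with 10.0nM ICI-182,780 and incubated 22hr at 37C/5% CO2. Cell viability was then scored by CellTiter-Fluor.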

The target in experiment [14] is Progesterone receptor (Homo sapiens) (UniProt P06401). Nature of the experiment: qHTS assay to identify small molecule agonists of the progesterone receptor (PR) signaling pathway (AID 1346784; calls by dose curve; also: nearly all actives have a fitted effect of over 30% in size). The method, boiled down:
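Fluorescence from LiveBLAzer B/G FRET substrate cleavage (2 hr, RT) reported PR activation in PR-UAS-bla HEK 293T cells treated 16 hr at 37C/5% CO2 with compounds; medium contained 2% charcoal-stripped FBS.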

Experiment [15] shares this target. Nature of the experiment: qHTS assay to identify small molecule antagonists of the progesterone receptor (PR) signaling pathway (AID 1346795; active = well fitted inhibition curve with a large enough effect in the signal ratio in the repeat runs, not every such curve was filed as active; the % refers to the signal ratio). Put shortly:
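Fluorescence intensity measured 2 hr after adding beta-lactamase FRET substrate to PR-UAS-bla HEK293T cells that had been co-treated 16 hr with compound and 1 nM R5020 (final concentration) in 2% charcoal-stripped FBS.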

Experiment [16] is described as follows: qHTS assay to identify small molecule antagonists of the progesterone receptor (PR) signaling pathway - cell viability counter screen (AID 1346798). Also: series mostly up to about 92 µM; nearly all actives have a fitted effect of over 50% in size. The method, boiled down: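 CellTiter-Glo luminescence; PR-UAS-bla HEK293T, 3,000 cells/well; compound + R5020, 16 hr, 37C/5% CO2; 30 min RT before read.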
Experiment [17] is described as follows: qHTS assay to identify small molecule agonists of the sonic hedgehog signaling (Shh) pathway - cell viability counter screen (AID 1259366). Also: nearly all actives have a fitted effect of over 50% in size. The method, boiled down: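 Compounds in DMSO were pin-transferred onto 3T3 Gli1-Luc cells that had settled 4hr; plates then stood 24hr at 37C and 5% CO2. One hour before the end, CellTiter-Fluor was added and fluorescence recorded.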

For experiment [18], the target named is Estrogen receptor beta (Homo sapiens) (UniProt Q92731). Nature of the experiment: qHTS assay to identify small molecule agonists of the estrogen receptor beta (ER-beta) signaling pathway (AID 1259377; active = well fitted activation curve with a large enough effect in the signal ratio in the repeat runs, not every such curve was filed as active; the % refers to the signal ratio). Put shortly:
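qHTS in ER-beta-UAS-bla HEK293T cells: 6 hr settling, then 16 hr compound at 37C, then LiveBLAzer substrate 2 h at RT before fluorescence reading.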

For experiment [19], the target named is Androgen receptor (Homo sapiens) (UniProt P10275). Nature of the experiment: qHTS assay to identify small molecule agonists of the androgen receptor (AR) signaling pathway in the presence of an antagonist (AID 1259381; calls by dose curve; also: nearly all actives have a fitted effect of over 15% in size). Put shortly:
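Plated MDA-kb2 cells (3,000/well) were pre-incubated 5hr, given nilutamide (3.0uM final) or buffer, then dosed with compounds in DMSO at 15 concentrations. Luciferase activity was quantified by luminescence after 16hr at 37C.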

The target of experiment [20] is Estrogen receptor (Homo sapiens) (UniProt P03372). Nature of the experiment: qHTS assay to identify small molecule agonists of the estrogen receptor alpha (ER-alpha) signaling pathway in the presence of an antagonist (AID 1259383; calls by dose curve; also: top concentration of the series differs between compounds; nearly all actives have a fitted effect of over 15% in size). Put shortly:
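Luminescent ERE-luciferase reporter, VM7Luc4E2 cells (endogenous ER-alpha); 10.0nM ICI-182,780 final; 15-point compound titration; 22hr at 37C; ONE-Glo, 30min RT.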

Estrogen receptor (Homo sapiens), sequence (P03372 whole entry, looked up): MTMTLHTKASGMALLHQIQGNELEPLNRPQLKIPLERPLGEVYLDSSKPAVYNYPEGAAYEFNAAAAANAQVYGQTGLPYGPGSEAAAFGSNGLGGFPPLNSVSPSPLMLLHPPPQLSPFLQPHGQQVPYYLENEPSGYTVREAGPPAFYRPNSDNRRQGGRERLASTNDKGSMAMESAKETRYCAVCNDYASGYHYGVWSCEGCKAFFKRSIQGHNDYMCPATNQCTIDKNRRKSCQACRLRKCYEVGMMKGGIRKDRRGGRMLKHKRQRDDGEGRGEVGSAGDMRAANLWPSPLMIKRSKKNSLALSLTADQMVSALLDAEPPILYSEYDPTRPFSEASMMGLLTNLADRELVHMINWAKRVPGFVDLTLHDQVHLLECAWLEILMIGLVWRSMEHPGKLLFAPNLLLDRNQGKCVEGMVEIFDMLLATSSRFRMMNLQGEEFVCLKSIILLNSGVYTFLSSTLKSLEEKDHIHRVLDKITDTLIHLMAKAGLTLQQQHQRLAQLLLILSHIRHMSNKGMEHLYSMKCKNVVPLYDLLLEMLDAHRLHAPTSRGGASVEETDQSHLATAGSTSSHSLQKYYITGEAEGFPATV
Progesterone receptor (Homo sapiens), sequence (P06401 whole entry, looked up): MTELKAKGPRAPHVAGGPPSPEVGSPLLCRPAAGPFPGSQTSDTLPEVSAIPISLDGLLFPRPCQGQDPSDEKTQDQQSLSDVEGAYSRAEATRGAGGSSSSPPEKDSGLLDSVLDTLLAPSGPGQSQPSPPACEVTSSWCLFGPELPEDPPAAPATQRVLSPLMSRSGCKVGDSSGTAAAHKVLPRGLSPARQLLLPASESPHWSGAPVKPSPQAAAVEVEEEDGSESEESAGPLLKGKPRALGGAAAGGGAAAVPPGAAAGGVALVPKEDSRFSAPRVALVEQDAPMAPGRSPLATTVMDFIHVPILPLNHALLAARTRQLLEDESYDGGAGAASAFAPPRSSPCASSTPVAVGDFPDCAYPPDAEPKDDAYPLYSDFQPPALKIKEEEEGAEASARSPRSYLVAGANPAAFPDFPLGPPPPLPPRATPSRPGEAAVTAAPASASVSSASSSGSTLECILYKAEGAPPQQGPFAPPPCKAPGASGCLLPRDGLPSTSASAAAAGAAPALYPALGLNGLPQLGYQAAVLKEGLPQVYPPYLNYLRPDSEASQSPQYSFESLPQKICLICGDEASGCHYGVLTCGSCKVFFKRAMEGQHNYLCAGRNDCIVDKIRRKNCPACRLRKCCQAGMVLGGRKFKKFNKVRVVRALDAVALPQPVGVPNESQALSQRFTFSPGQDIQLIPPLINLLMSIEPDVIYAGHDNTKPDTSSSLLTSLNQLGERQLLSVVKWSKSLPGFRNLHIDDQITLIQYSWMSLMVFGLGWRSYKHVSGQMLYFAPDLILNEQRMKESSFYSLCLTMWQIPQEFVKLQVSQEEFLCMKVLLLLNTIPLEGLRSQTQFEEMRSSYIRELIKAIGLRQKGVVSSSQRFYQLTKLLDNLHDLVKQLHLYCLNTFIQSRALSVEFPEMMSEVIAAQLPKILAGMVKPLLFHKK
Androgen receptor (Homo sapiens), sequence (P10275 whole entry, looked up): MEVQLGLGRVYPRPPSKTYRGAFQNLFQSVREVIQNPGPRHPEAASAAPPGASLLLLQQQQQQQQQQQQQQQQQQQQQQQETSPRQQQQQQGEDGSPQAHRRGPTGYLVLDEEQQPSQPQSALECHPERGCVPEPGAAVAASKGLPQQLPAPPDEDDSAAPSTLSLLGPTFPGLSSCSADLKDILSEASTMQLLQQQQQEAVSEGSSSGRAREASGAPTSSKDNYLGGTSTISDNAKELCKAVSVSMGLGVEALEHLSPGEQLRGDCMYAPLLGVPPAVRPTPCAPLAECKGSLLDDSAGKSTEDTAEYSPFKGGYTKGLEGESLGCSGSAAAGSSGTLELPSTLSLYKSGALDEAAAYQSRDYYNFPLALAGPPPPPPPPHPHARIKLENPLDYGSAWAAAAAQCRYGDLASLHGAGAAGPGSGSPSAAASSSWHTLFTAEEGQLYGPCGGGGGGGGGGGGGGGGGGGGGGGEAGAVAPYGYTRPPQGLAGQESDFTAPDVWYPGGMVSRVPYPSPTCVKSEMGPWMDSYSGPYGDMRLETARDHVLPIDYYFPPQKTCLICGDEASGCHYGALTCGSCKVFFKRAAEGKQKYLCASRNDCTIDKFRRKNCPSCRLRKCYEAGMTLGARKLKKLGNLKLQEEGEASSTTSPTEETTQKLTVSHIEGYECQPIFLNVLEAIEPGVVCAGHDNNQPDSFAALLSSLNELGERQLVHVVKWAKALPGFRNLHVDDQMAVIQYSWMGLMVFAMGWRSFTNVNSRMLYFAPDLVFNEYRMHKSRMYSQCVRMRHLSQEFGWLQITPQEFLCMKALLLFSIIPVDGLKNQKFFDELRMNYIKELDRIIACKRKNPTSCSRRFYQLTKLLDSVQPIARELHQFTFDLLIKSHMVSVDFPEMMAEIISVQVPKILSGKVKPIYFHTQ

With `O=c1[nH]c(=O)n([C@H]2CCCO2)cc1F`, the compound was called inactive in experiment [1], in [3], in experiment [5] and in experiment [11]. In addition, the Potency entry in [2], in experiment [4], in experiment [6], in experiment [7], in [8] and in experiment [9] was “inactive” each time. Also, the Potency entry in experiment [10], in [12], in experiment [13], in experiment [14], in experiment [15] and in experiment [16] was “inactive” each time.
As to `FC(F)(F)c1ccc(Cl)c(Cl)c1`, the Potency entry in experiment [2], in experiment [17], in experiment [4], in experiment [18], in [7] and in [8] was “inactive” each time. Moreover, the Potency result in experiment [9], in experiment [19], in experiment [10], in [12], in experiment [13] and in experiment [14] was “inactive” in each case. Further, the Potency entry in experiment [15] and in experiment [16] was “inactive” throughout. Moreover, the compound was called inactive in experiment [3] and in experiment [5].
As for `CCCCCCCCC/C=C/CC1CC(=O)OC1=O` (stereo unspecified), the Potency entry in [2], in [17], in experiment [4], in experiment [6], in experiment [8] and in experiment [10] was “inactive” each time. Besides, the Potency entry in [12], in [13], in [14], in experiment [15] and in experiment [16] was “inactive” throughout. Further, the compound was classed as inactive in [3] and in experiment [5].
Take `c1c[nH]cn1`: the Potency entry in [2], in experiment [17], in experiment [4], in experiment [6], in [18] and in experiment [7] was “inactive” each time. Besides, the Potency entry in experiment [8], in experiment [9], in experiment [10], in experiment [20], in [13] and in experiment [14] was “inactive” throughout. The Potency result in experiment [15] and in experiment [16] was “inactive” in each case. The result in experiment [3] and in experiment [5] was inactive.
Turning to `CC(=O)CC(=O)Nc1ccccc1C`, the Potency result in experiment [2], in experiment [17], in experiment [4], in experiment [18], in experiment [7] and in experiment [8] was “inactive” each time. The Potency entry in [10], in experiment [20], in experiment [12], in experiment [13], in [14] and in experiment [15] was “inactive” each time. For the same compound, the Potency entry in [16] was “inactive”. Moreover, the compound was called inactive in experiment [3] and in [5].
On to `O=[N+]([O-])c1ccc(/C=C/c2ccc([N+](=O)[O-])cc2S(=O)(=O)O)c(S(=O)(=O)O)c1`, for which the Potency entry in experiment [2], in experiment [17], in experiment [4], in experiment [18], in experiment [7] and in experiment [8] was “inactive” each time. The Potency entry in experiment [10], in experiment [20], in experiment [13], in [14], in experiment [15] and in [16] was “inactive” throughout. Besides, the compound was classed as inactive in experiment [3] and in [5].
For `ON=C1CCCCC1`, the Potency entry in [2], in experiment [17], in [4], in experiment [18], in experiment [7] and in experiment [8] was “inactive” throughout. In addition, the Potency result in experiment [9], in experiment [10], in experiment [12], in experiment [13], in [14] and in experiment [15] was “inactive” throughout. Besides, in [16], the Potency entry is “inactive”. Moreover, the result in experiment [3], in experiment [5] and in [11] was inactive. Also, in experiment [6], the Potency entry is “inactive and 27.3 µM (active)”.
`CC(C)CC(=O)CC(C)C`: the Potency result in experiment [2], in experiment [17], in experiment [4], in [18], in experiment [7] and in experiment [8] was “inactive” each time. The Potency entry in [9], in experiment [10], in experiment [13], in experiment [14], in experiment [15] and in [16] was “inactive” each time. For the same compound, the compound was classed as inactive in experiment [3] and in [5].
